# Experimental data: paper PMC7819943, “Rice protein-binding microarrays: a tool to detect cis-acting elements near promoter regions in rice”
# Whole data set: some 39,000 sequences, median “fluorescence intensity (a.u.)” near 4,300, cut for the highest 2% near 39,000. The sample holds the highest values, similar sequences and a random draw of the others, so the mix is not that of the screen.
# Target: T1, OsSMF1 (Oryza sativa, UniProt Q6ZLB0 1-436)
# T1 sequence: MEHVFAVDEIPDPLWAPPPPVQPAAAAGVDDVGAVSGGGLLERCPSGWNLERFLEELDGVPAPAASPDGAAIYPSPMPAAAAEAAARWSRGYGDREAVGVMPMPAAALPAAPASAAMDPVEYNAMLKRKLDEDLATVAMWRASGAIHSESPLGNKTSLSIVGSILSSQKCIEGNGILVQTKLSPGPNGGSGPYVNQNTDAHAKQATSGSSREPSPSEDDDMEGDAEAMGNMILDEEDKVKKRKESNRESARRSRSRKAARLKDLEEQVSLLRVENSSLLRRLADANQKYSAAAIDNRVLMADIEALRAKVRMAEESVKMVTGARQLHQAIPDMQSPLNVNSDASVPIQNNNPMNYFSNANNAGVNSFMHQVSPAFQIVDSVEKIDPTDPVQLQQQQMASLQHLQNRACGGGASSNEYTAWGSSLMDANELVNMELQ
# Assay: protein-binding microarray (RPBM); PBS, 2% BSA, 51.3 ng/ul salmon testes DNA, 50 uM zinc acetate, 200 nM TF, 25 C, 1 h; high values mean tight binding
# Settings: protein: recombinant; tags: N-terminal polyhistidine and DsRed monomer fusion (pET32a); chain copies: 2; label: CyDye5-dUTP incorporated in the synthesized complementary strand; 3' TTTTT single-stranded linker to array surface; dsDNA, one strand shown
# How it was run: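 Binding signal here means per-feature fluorescence intensity in arbitrary units. The values were read on an Axon 4000B scanner after a custom Agilent array, double-stranded by primer extension with Cy5-dUTP, was incubated with 200 nM protein at 25 °C for 1 h in PBS with 2% BSA, salmon testes DNA and 50 µM zinc acetate, then washed. The proteins were transcription factors with an N-terminal polyhistidine tag and DsRed, expressed in E. coli BL21-CodonPlus and purified on Ni–NTA.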
row,Sequence,binding signal
1,TACGAATTATGTAATTTGTTTTGTTATTAGTGTACATCTACGGAGTCACCTAGTGCAG,4070 fluorescence intensity (a.u.)
2,TCTAGACAATCAAGCCGCTAGAAGTTTCATAGAGTGGTAGCGGAGTCACCTAGTGCAG,7160 fluorescence intensity (a.u.)
3,TGCATAAGGATAATCCGGTCGTCAGCAAACAATGCATTCACGGAGTCACCTAGTGCAG,3450 fluorescence intensity (a.u.)
4,GTTCGCCGTGGATTTCTTTTCTTGCGTCAGTGATACTGATCGGAGTCACCTAGTGCAG,5040 fluorescence intensity (a.u.)
5,ATGATGATGATCCTGATCCTGATCTTCCTCCTCGATCGACCGGAGTCACCTAGTGCAG,42700 fluorescence intensity (a.u.)
6,TGTGCCCTCTCCGTTCGATCCAGGAAAATGATAGTGTGATCGGAGTCACCTAGTGCAG,50200 fluorescence intensity (a.u.)
7,GCCTCTCCTCAAGCGGTGGAGAGCGCGGACGTGGACGTGCCGGAGTCACCTAGTGCAG,6520 fluorescence intensity (a.u.)
8,GCGTACGGCTGCCTAATGCAGAGCCTGACGTGGCGAGCTGCGGAGTCACCTAGTGCAG,17400 fluorescence intensity (a.u.)
9,CATCCCCAAACTCCGCCGCCGCCGCCGTCACCGCCGCTCGCGGAGTCACCTAGTGCAG,3700 fluorescence intensity (a.u.)
10,AGACAAATAATTCCCTTTGCCATGCCTGTCAGTTAGGGAACGGAGTCACCTAGTGCAG,3500 fluorescence intensity (a.u.)
11,CGGCCGCCGCGACACCCGCCGCCACGTCGCCCCGCCACGCCGGAGTCACCTAGTGCAG,9460 fluorescence intensity (a.u.)
12,AAGAAGTACGTCATATATTCAGTTTTATGTATTATTTTATCGGAGTCACCTAGTGCAG,3310 fluorescence intensity (a.u.)
13,TTAGGCCTCTCACAGTGCTCTTAGCTGGACCGGTGCTACACGGAGTCACCTAGTGCAG,3920 fluorescence intensity (a.u.)
14,CGACGAGAAGGACACCTCCTCGGAAAAGGGAGGGCGTCGGCGGAGTCACCTAGTGCAG,44600 fluorescence intensity (a.u.)
15,TTAATTGAAATGCCACCTAAGCACCACGTCAGCACACAGACGGAGTCACCTAGTGCAG,18700 fluorescence intensity (a.u.)
16,GCCTGTGGCCCACGCCGTCAGTGGGAGTGGCGGTGTCGGGCGGAGTCACCTAGTGCAG,3960 fluorescence intensity (a.u.)
17,AAGAAATCTCTTCATAGATCTCCTGATGAAAGAATTTAACCGGAGTCACCTAGTGCAG,3730 fluorescence intensity (a.u.)
18,TGATTGTGACACTAGCACGACGCACTTTCCTCTATATACACGGAGTCACCTAGTGCAG,3630 fluorescence intensity (a.u.)
19,CTCCTTGGCCCGTTTGGTCTCTGTGTGGGTTGGTAAAGACCGGAGTCACCTAGTGCAG,3330 fluorescence intensity (a.u.)
20,ATTTCATAAAACTGCACATTCTGGGGTTCAAGTTGCAGAACGGAGTCACCTAGTGCAG,3170 fluorescence intensity (a.u.)
21,GAATGAATTGAAACAGACAATGCACACGCTTAGTCCATGACGGAGTCACCTAGTGCAG,28800 fluorescence intensity (a.u.)
22,TCAGCTGGCATGCATGGCAACATATATATGGCTGGAAGTACGGAGTCACCTAGTGCAG,40000 fluorescence intensity (a.u.)

row,Sequence,binding signal
1,AAGGTAGAGTCAAATAGAAGCTCTATATCATGTAGACACTCGGAGTCACCTAGTGCAG,3360 fluorescence intensity (a.u.)
2,GCGGCGCGACAGCGACAAAGCGCACGCGCGCGGCGAGCTGCGGAGTCACCTAGTGCAG,30800 fluorescence intensity (a.u.)
3,ATCGTCGTCGCCGCCGCCTCCCATGTCGTTGCTGTCGCCGCGGAGTCACCTAGTGCAG,3240 fluorescence intensity (a.u.)
4,GTGCGCGCGGTGCTTAGGCAGACGCGGCCCAGATCGGCGCCGGAGTCACCTAGTGCAG,40500 fluorescence intensity (a.u.)
5,CGCCGCTGCCGCCAAACCGTCGGTGGAGAAGGCCTACCGGCGGAGTCACCTAGTGCAG,59200 fluorescence intensity (a.u.)
6,ACGGCATCGATCGATCGCGGGCGACGTGGCTGAGTGGCGGCGGAGTCACCTAGTGCAG,6420 fluorescence intensity (a.u.)
7,AAAGGCCACGCCTTTGCCTCGTCAGTTATCTCTTCGTTTCCGGAGTCACCTAGTGCAG,5220 fluorescence intensity (a.u.)
8,TGGCCCAACACATCAACGTTACATCACGGGCTTTAACGTTCGGAGTCACCTAGTGCAG,3290 fluorescence intensity (a.u.)
9,TGAGATATATATTTCGTATGTATATAGAGAAATAAAGAAACGGAGTCACCTAGTGCAG,57100 fluorescence intensity (a.u.)
10,TCCCGCCAAATCACCGATCCGCGCCTCACGCCACGTCAACCGGAGTCACCTAGTGCAG,16000 fluorescence intensity (a.u.)
11,TATGAAAGTTTTCGATGTGATGTAATGTGATGGAAAGTTACGGAGTCACCTAGTGCAG,3140 fluorescence intensity (a.u.)
12,CTGAATTTAGACACCTCAGCGCCACGTCAACTGGCGCTGACGGAGTCACCTAGTGCAG,18400 fluorescence intensity (a.u.)
13,CCATCGAATCCGGTTCGCGCGCAAGCAAAATCAGCAGCGTCGGAGTCACCTAGTGCAG,3830 fluorescence intensity (a.u.)
14,GCGCCGCCAGCCGCTACAGGTCAGCGGCAACAGCAGGTTCCGGAGTCACCTAGTGCAG,29200 fluorescence intensity (a.u.)
15,GCGGCGCCTCCGGGAAGCGCGGCGCCGCGTCCTCCTCCTCCGGAGTCACCTAGTGCAG,3170 fluorescence intensity (a.u.)
16,GGGGACATTACTCCGTGGTTTACATGTCATCCAAATAGTTCGGAGTCACCTAGTGCAG,5320 fluorescence intensity (a.u.)
17,CACATCGTTGCCAATGTTGCCACGTACCAAGGTCATATGGCGGAGTCACCTAGTGCAG,9400 fluorescence intensity (a.u.)
18,GGAGGTGGGGATGGTGGGAGGTTTTGGTTTGGTAAAATAGCGGAGTCACCTAGTGCAG,4910 fluorescence intensity (a.u.)
19,TTTTATTTCTACTGCCACGTAGGTGCCACGTCAACGCCACCGGAGTCACCTAGTGCAG,49800 fluorescence intensity (a.u.)
20,ACATTTATTGCATCATTACATTCTGAAGTAATTTCAACATCGGAGTCACCTAGTGCAG,3470 fluorescence intensity (a.u.)
21,GCGCGCGCGGCGTTCGGGAGGAAGCGGAAGAGCGCGCCGGCGGAGTCACCTAGTGCAG,47000 fluorescence intensity (a.u.)
